Assay outcomes (PubChem BioAssay)
Sampled rows, rich in hits. Any-hit rate of the full collection: about 4.7%.
D1 agonist = Allosteric Agonists of the Human D1 Dopamine Receptor: qHTS. D(1A) dopamine receptor (Homo sapiens), P21728. HEK293 T-REx D1 cells, calcium flux, agonist mode. activation, % at 2 µM. actives 1% (n = 360,000). AID 504660, 2011; note: 0% is about no effect
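Inducible HEK293 T-REx D1 cells, force-coupled to calcium signalling, were plated at 4000 cells/well with tetracycline and held overnight at 30 C. After no-wash calcium dye loading, compound-evoked calcium rise over 180 s flagged agonists.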
D1 PAM = Potentiators of Human D1 Dopamine Receptor: qHTS. D(1A) dopamine receptor (Homo sapiens), P21728. HEK293 TREx D1 cells, calcium flux, dopamine EC20 potentiation. potentiation, % at 10 µM. actives 0.036% (n = 360,000). AID 504651, 2011; in the data active = potentiation above about 30%; note: 0% is about no effect
TRHR agonist = qHTS for Small Molecule Agonists and Allosteric Enhancers of Human TRH Receptor: Primary Screen for Agonists. TRHR cells, calcium flux fluo-8, FDSS agonist mode. actives 0.18% (n = 360,000). activation, % at 2 µM; note: 0% is about no effect
Target sequence (P34981 whole entry, looked up): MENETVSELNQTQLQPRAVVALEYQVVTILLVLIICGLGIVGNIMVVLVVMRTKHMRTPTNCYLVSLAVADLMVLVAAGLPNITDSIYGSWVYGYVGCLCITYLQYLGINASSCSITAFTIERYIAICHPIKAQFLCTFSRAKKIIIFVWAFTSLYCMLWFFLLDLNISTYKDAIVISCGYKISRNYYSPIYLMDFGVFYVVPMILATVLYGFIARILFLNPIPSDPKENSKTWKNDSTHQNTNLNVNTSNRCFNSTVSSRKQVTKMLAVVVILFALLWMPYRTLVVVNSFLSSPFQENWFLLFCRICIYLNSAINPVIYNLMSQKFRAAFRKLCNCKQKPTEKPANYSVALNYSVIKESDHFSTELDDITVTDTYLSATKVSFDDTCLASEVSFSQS
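Fluo-8-loaded TRHR cells; 10 s baseline, compound added, kinetic Ca2+ fluorescence read 1/s, agonist mode.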
D1 antag = Antagonist of Human D 1 Dopamine Receptor: qHTS | D(1A) dopamine receptor (Homo sapiens), P21728 | HEK293 TREx D1 cells, calcium flux, dopamine EC80; active compounds read low | activity change, negative = inhibition, % at 10 µM | actives 3.2% (n = 360,000) | AID 504652, 2011; in the data active = activity change below about -30%; note: % is set by controls: 0 for no effect and ±100 for the full control effect
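Tetracycline-induced HEK293 T-REx cells with force-coupled D1 receptor were loaded with a no-wash calcium dye. Compound was added after a 10 s baseline and read kinetically for 180 s; EC80 dopamine was then added and calcium flux followed another 180 s.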
TRHR enhancer = qHTS for Small Molecule Agonists and Allosteric Enhancers of Human TRH Receptor: Primary Screen for Enhancers; TRHR cells, fluo-8 calcium fluorescence, EC20 TRH enhancement; enhancement, % at 2 µM; actives 0.66% (n = 360,000); AID 493056, 2011; in the data active = enhancement above about 30%; note: 0% is about no effect
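Enhancer read-out: after compound pinning and an initial kinetic agonist-mode read, an EC20 of TRH (10 nM final) was injected and fluo-8 calcium signal (Ex 480/Em 530) followed at 1 s/cycle for 100 cycles in TRHR-expressing cells.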
An asterisk follows results filed as active; . = not tested or not shown. Cut-off read from the data, not from the text of the source, unless noted: active = activation above about 30%; inactive = the rest.

SMILES | D1 agonist | D1 PAM | TRHR agonist | D1 antag | TRHR enhancer
CCOc1ccc(-n2c(C)cc(/C=N/Nc3nc(C)cc(=O)[nH]3)c2C)cc1 | 3 | -4 | -1 | -35* | 3
COc1ccc(-n2c(=O)c(NC(=O)c3ccccc3)c3n(c2=S)CCCCC3)cc1 | 2 | -4 | 0 | -31* | 1
S=C(NCc1ccco1)N1CCN(c2ccc(Cl)cc2)CC1 | 4 | -6 | -2 | -13 | 40*
COc1ccc(N2CCN(C(=O)C3CCN(Cc4nc(-c5ccc(Cl)cc5)oc4C)CC3)CC2)cc1 | 4 | -2 | 0 | 10 | 5
COC(=O)c1ccc(-n2cncn2)c([N+](=O)[O-])c1 | 3 | -2 | 0 | 17 | 37*
Cc1c(Cl)ccc2c1NC(=O)[C@]21N[C@@H](Cc2ccccc2)[C@H]2C(=O)N(c3ccc(F)cc3)C(=O)[C@H]21 | 34* | 16 | -1 | -1 | 5
Cc1ccc(-c2ccc(S(=O)(=O)Nc3cccnc3)cc2)cc1 | 5 | -4 | 0 | -10 | 14
CN(CCCNC(=O)CCC(=O)N1CCOc2ccc(Cl)cc21)Cc1ccccc1 | 6 | -14 | 0 | -31* | -3
COC(=O)CNC(=O)c1cccc(F)c1 | 1 | -5 | 1 | 13 | 4
O=C(Cn1ncc2c3ccccc3n(Cc3ccc(Cl)cc3)c2c1=O)N1CCCCCC1 | 6 | -3 | 1 | 3 | -5
COc1ccc(CCNC(=O)CCCn2c(=O)c3ccccc3n(Cc3cccc(Cl)c3)c2=O)cc1OC | 2 | 6 | -2 | -16 | -10
Fc1ccc(C2CC(c3ccc(F)cc3)n3ncnc3N2)cc1 (configuration not stated) | 2 | 2 | 1 | 1 | 12
N#C/C(=C\c1cccc(O)c1)C(=O)Nc1ccc2c(c1)OCCO2 | 0 | -2 | 1 | -4 | -2
CC1CCC/C(=N/Nc2ccc([N+](=O)[O-])cc2[N+](=O)[O-])C1 (configuration not stated) | 7 | -1 | 0 | -32* | 2
Cc1ccc(NC(=O)Cn2c(=O)n(Cc3nc(C)no3)c(=O)c3cc4c(cc32)OCO4)c(Cl)c1 | -1 | -1 | 0 | -3 | 2
CC(=O)Nc1ccc(S(=O)(=O)N2CCC(C(=O)Nc3nccs3)CC2)cc1 | 0 | -5 | 1 | -39* | -7
Cc1ccc(S(=O)(=O)N2CCOC23CCN(C(=O)c2cc(Cl)ccc2Cl)CC3)cc1 | 7 | -9 | 0 | -25 | -4
Cc1ccc(C)c(N2CCN(C(=O)C3CCN(c4nc5ccc(C)cc5[nH]4)CC3)CC2)c1 | 3 | -3 | -1 | -18 | 23
COc1ccc(N(C)S(=O)(=O)c2cccc(C(=O)NCC(c3cccs3)N(C)C)c2)cc1 (configuration not stated) | 3 | -2 | 0 | -6 | -13
CCN(CCn1cccn1)C(=O)c1cc(COc2ccc(F)c(F)c2)on1 | 12 | -4 | 0 | -32* | -2
O=C(c1cc2c(=O)n3ccccc3nc2s1)N1CCN(Cc2ccc3c(c2)OCO3)CC1 | 0 | -1 | 0 | -31* | -3
O=C(Nc1ccccc1C(F)(F)F)N1CCC2(CC1)Oc1ccccc1C(=O)N2Cc1ccccc1F | 3 | 0 | 1 | -7 | 3
COc1cccc(CN(C)C(=O)c2ccc(C)c(S(=O)(=O)N3CCCCC3)c2)c1 | 2 | -9 | 0 | -36* | -1
O=C(CCS(=O)(=O)c1cccc2nonc12)N1CC(=O)N(CCc2ccccc2)C(=O)C1 | 11 | -2 | 0 | -91* | 2
CCOC(=O)c1sc2nc(CSc3ccccc3)nc(N3CCCN(C)CC3)c2c1C | 30* | -5 | 2 | 55 | -3
O=C(NC1CC1)c1cc(-c2ccc(Br)cc2)nc2ccccc12 | 6 | . | 0 | 43 | 0
CCOC(=O)c1cc(S(=O)(=O)Nc2ccccc2)[nH]n1 | 5 | 3 | 0 | 8 | -4
CNc1nc(-c2ccc3c(c2)CCN3C(=O)c2ccccc2C)cs1 | 0 | 1 | -1 | -6 | 11
